The target of the test is Genome polyprotein (Dengue virus type 2 (strain 16681-PDK53)) (UniProt P29991). The experiment in a line: flavivirus cap methylation enzyme inhibition – biochemical, confirmation dose response, primary screen (AID 588689). Particulars: Dengue-2 NS5 methyltransferase capping enzyme assay, at 25 µM, stronger effect = higher value.
Setting [1] is: measured here: pilot screen replicate inhibition.

Here are results for 98 compounds from PubChem BioAssay AID588689 (Southern Research Specialized Biocontainment Screening …, 2011).

Values joined by “and” are separate entries in the source; they are usually repeats but may differ in a detail not shown here. Equal values may be shown once. Screen size: about 340,000 compounds; about 1,000 (0.29%) were called active. Rule as the data show it: inconclusive = inhibition above about 29% without an active follow-up result; inactive = below that. These entries were drawn from the full list. Results with a measured potency or affinity are listed apart.

The term inhibition denotes the drop in the measured response relative to a control, in per cent. Consider `Cc1ccc(S(=O)(=O)N2CCN(Cc3csc(C)n3)CC2)cc1`, for which the inhibition is 2.27% (inactive).
Still for that read-out and setting: for `CC(C)CN(C(=O)COC(=O)CSc1ccc(Br)cc1)C1CCS(=O)(=O)C1` (stereo not given) the value was -3.62% (inactive).
The same measure, in the same setting: then `COc1cc(C=O)ccc1OCCOCCOc1ccc(Cl)cc1Cl`, with -6.82% (inactive).
The same measure, in the same setting: then `Nc1cccc2cc(S(=O)(=O)O)ccc12`, with 13.9% (inactive); and `Nc1cccc2c(O)cccc12`, with 6.13% (inactive); and `O=C1c2ccccc2-c2n[nH]c(=O)c3ccc(N4CCCCC4)c1c23`, with -9.35% (inactive).
As for `O=C1c2ccccc2-c2nccnc21`, the inhibition is 1.62% (inactive).
On the same count and under the same terms, for `C=CCNC(=S)N/N=C/c1ccccc1OCCOc1ccccc1` the value was 2.29% (inactive); for `CCN(CC)C(=O)CCSc1nnc(-c2ccncc2)o1`, -3.83% (inactive).
Same read-out and setting: then `Cc1ccc(OCC(=O)N[C@@H](C)c2nnc3ccccn23)cc1C`, with -6.18% (inactive); and `O=C(COC(=O)c1cccc(F)c1)Nc1cccc(S(=O)(=O)N2CCOCC2)c1`, with -5.49% (inactive).
Still for that read-out and setting: then `COc1ccc(NC(=O)C2CCC(CNc3c(N4CCC(C)CC4)c(=O)c3=O)CC2)cc1OC` (stereo not given), with -6.26% (inactive) and 8.76% (inactive); and `COc1ccc(C(=O)NNc2ccccc2)cc1`, with 4.46% (inactive); and `O=C(NNc1ccccc1)c1ccccc1`, with -0.81% (inactive).
As for `Cn1c(=O)[nH]c(=O)c2c1nc(N1CCOCC1)n2CCN1CCOCC1`, the inhibition was 1.62% (inactive).
Same read-out and setting: then `O=C(Nc1scc(-c2cccs2)c1C(=O)O)c1cccs1`, with 22.9% (inactive); and `COc1ccc(-c2csc(NC(=O)c3ccccc3F)c2C(=O)O)cc1`, with 11.1% (inactive).
Same read-out and setting: then `COc1cc(C(=O)Nc2scc(-c3ccccc3)c2C(=O)O)cc(OC)c1OC`, with 14.7% (inactive); and `COc1ccc(-c2csc(NC(=O)c3cccs3)c2C(=O)O)cc1OC`, with -3.65% (inactive).
Same read-out and setting: then `Cc1ccccc1C(=O)Nc1scc(-c2ccc(Br)cc2)c1C(=O)O`, with 22.5% (inactive).
With `COc1cc(C(=O)Nc2scc(-c3ccc(C)cc3)c2C(=O)O)cc(OC)c1OC`, the inhibition is 3.47% (inactive).
Still for that read-out and setting: then `Cc1ccc(Cn2ccc(NC(=O)c3cc(-c4ccc(Cl)cc4)on3)n2)cc1`, with -1.39% (inactive).
On the same count and under the same terms, then `Oc1ccccc1C1OCC2(CO1)COC(c1ccccc1O)OC2` (stereo not given), with 1.95% (inactive); and `COc1cccc(-c2c(-c3cc(OC)cc(OC)c3)n(C)c3ccc(-c4ccc(OC)nc4)cc23)c1`, with 2.45% (inactive).
Still for that read-out and setting: for `COC(=O)[C@@H](NC(=O)/C=C/c1ccc(OC)cc1)C(C)C` the value was -9.35% (inactive).
On to `COc1ccc(NC(=O)N(C)C[C@@H]2OCc3cn(nn3)CCCC(=O)N([C@H](C)CO)C[C@H]2C)cc1`, for which the inhibition was -1.7% (inactive).
Still for that read-out and setting: then `COc1ccccc1CNC(=O)CN(CCc1ccccc1)S(C)(=O)=O`, with -7.36% (inactive).
The same measure, in the same setting: then `COc1ccc(NS(=O)(=O)c2cc(NC(=O)c3sccc3C)ccc2N2CCOCC2)cc1`, with 0.57% (inactive); and `CC(=O)c1ccc(N2CCN(S(=O)(=O)c3c(C(=O)N4CCCCC4)c(C)n(C)c3C)CC2)cc1`, with -2.71% (inactive).
For `Fc1cccc(Cl)c1CN1CCN(c2nc3ccccc3s2)CC1`, the inhibition was -4.55% (inactive).
Same read-out and setting: for `CCn1c(/C=N/c2nc3ccccc3n2C)nc2ccccc21` the value was -0.7% (inactive); for `COc1ccc(O)c(/C=N/c2nc3ccccc3n2C)c1`, 3.47% (inactive); for `Cc1csc2c(=O)n3c(nc12)CCCCC3`, -3.21% (inactive).
Same read-out and setting: then `Cc1ccc(Sc2ccc(/C=C3/C(=O)NN(c4ccccc4)C3=O)o2)cc1`, with -2.65% (inactive); and `CCN1C(=O)N/C(=C/c2ccc(Sc3ccc(C)cc3)o2)C1=O`, with -2.74% (inactive).
In the case of `O=C(COC(=O)/C=C/c1ccco1)NC1CCCCC1`, the inhibition was -4.04% (inactive).
On the same count and under the same terms, then `CC(=O)Nc1ccc(C(=O)CSc2nnc(-c3ccccc3F)n2CCc2ccccc2)cc1`, with -4.64% (inactive); and `C[C@@H](C[C@@H](O)[C@H](O)C(C)(C)O)[C@@H]1CC[C@]2(C)C3=CC[C@H]4C(C)(C)C(=O)CC[C@]4(C)[C@H]3CC[C@@]12C`, with -3.21% (inactive).
Same read-out and setting: then `O=C(COC(=O)c1cc(Br)ccc1O)NNC(=O)c1cccs1`, with 0% (inactive); and `Nc1nc(SCc2ccccc2)c2[nH]cnc2n1`, with -9.52% (inactive); and `CNc1ncnc(Sc2nc(N)nc3nc[nH]c23)c1[N+](=O)[O-]`, with -30.9% (inactive).
On the same count and under the same terms, then `CC(C)C(NS(=O)(=O)c1cccc(C(F)(F)F)c1)C(=O)N1CCc2ccccc2C1` (stereo not given), with -4.98% (inactive); and `CCn1c(SCC(=O)NNC(=O)c2ccc(C)cc2)nnc1C(C)C`, with 7.12% (inactive).
`Nc1ccc(N2CCOCC2)c2nonc12`: the inhibition is 45.2% (inactive).
The same measure, in the same setting: then `Nc1ccc(N2CCCCC2)cc1N1CCCCC1`, with 25.7% (inactive).
Still for that read-out and setting: then `O=C1C2CCCN2C(=S)N1c1ccccc1` (stereo not given), with -3.27% (inactive).
On the same count and under the same terms, for `COc1ccccc1-c1cc(N)n[nH]1` the value was 2.4% (inactive); for `COc1cccc(N2C(=O)/C(=C\c3cccs3)NC2=S)c1`, -5.28% (inactive).
Consider `CC1CC(C)CN(C(=O)/C=C/c2ccc([N+](=O)[O-])s2)C1` (stereo not given), for which the inhibition was -5.44% (inactive).
The same measure, in the same setting: for `COc1cccc(NCc2ccc([N+](=O)[O-])s2)c1` the value was -8.01% (inactive); for `COc1ccc(N2C(=O)NC(=O)C2=O)cc1`, -2.2% (inactive).
The same measure, in the same setting: for `CC1=CN2C(=N)/C(=C/c3ccc([N+](=O)[O-])o3)C(=O)N=C2S1` the value was -58.2% (inactive); for `Cc1ccc(/C=C2\C(=O)NC(=O)N2C)o1`, 23.3% (inactive).
On the same count and under the same terms, for `Cc1cc(C)cc(N=Cc2ccc([N+](=O)[O-])s2)c1` the value was 4.37% (inactive).
Regarding `COc1ccc(NC(C)C(=O)N/N=C/c2ccc([N+](=O)[O-])s2)cc1` (stereo not given), the inhibition was -5.18% (inactive).
Still for that read-out and setting: for `Cc1cc(-c2ccc(S(=O)(=O)NCc3ccc(F)cc3)cc2)on1` the value was -4.39% (inactive); for `O=C(Cc1ccc(Br)cc1)N/N=C/c1cccnc1`, 1.95% (inactive); for `CCOC(=O)Cc1csc(SC(C)C(=O)Nc2ccc(NC(C)=O)cc2)n1` (stereo not given), -3.63% (inactive).
For `Cc1ccc(/C=C/C2=NN(Cc3ccccc3Cl)C(=O)CC2)cc1`, the inhibition is -2.71% (inactive).
The same measure, in the same setting: for `O=C(CCC1CCCC1)NCCS(=O)(=O)N1CCN(c2ccccc2)CC1` the value was -5.17% (inactive); for `Cc1c(C(=O)OCC(=O)N2CC(=O)Nc3ccccc32)oc2ccc(Br)cc12`, -0.83% (inactive); for `Cc1cccc(NC(=O)C(=O)NCC2CCCN2S(=O)(=O)c2cccs2)c1` (stereo not given), 6.86% (inactive).
On the same count and under the same terms, then `Cc1onc(-c2ccccc2)c1C(=O)OCC(=O)c1ccc[nH]1`, with -1.1% (inactive); and `COC(=O)NC1CSCC1OC(=O)CN1C(=O)c2ccccc2C1=O` (stereo not given), with 1.83% (inactive).
On the same count and under the same terms, for `NS(=O)(=O)c1ccc(NC(=O)COc2ccc(S(=O)(=O)N3CCCC3)cc2)cc1` the value was -0.81% (inactive); for `O=C1NC(=O)N(c2ccccc2)C1=O`, 0% (inactive); for `O=C1N/C(=C/c2ccc(Br)s2)C(=O)N1c1ccccc1`, -5.43% (inactive).
`Cc1ccc(-n2nnnc2CS(=O)(=O)c2ccccc2)c(C)c1`: the inhibition was -5.86% (inactive).
On to `C=CCc1ccccc1OCC(=O)OCCNC(=O)c1cccnc1`, for which the inhibition is 3.9% (inactive).
For `Cc1ccc(NCc2ccccc2)cc1`, the inhibition is -5.19% (inactive).
On the same count and under the same terms, for `CSc1ccc(CNc2ccc(C)cc2)cc1` the value was 2.76% (inactive).
With `COc1ccc(OC)c(N=c2oc3c(OC)cccc3cc2C(=O)NCc2ccco2)c1`, the inhibition is -9.6% (inactive). Also, the inhibition under setting [1] was -5.77%.
On the same counts, the results for `COc1ccccc1N=c1oc2c(OC)cccc2cc1C(=O)NCc1ccco1` are 12.3% (inactive) and 6.37%.
As to `O=c1oc2ccccc2c(O)c1C=Nc1cccnc1`, the inhibition was -5.19% (inactive).
Still for that read-out and setting: then `CC(=O)Nc1ccc(Nc2cc(N3CCOCC3)c3nonc3c2[N+](=O)[O-])cc1`, with -6.25% (inactive).
Same read-out and setting: for `Nc1cc(Nc2ccccc2)c2nonc2c1[N+](=O)[O-]` the value was -1.31% (inactive); for `CC(=O)Nc1ccc(Nc2cc(N(C)C)c3nonc3c2[N+](=O)[O-])cc1`, -5.29% (inactive).
Still for that read-out and setting: for `O=[N+]([O-])c1c(Nc2ccc(O)cc2)cc(N2CCOCC2)c2nonc12` the value was 9.17% (inactive); for `O=[N+]([O-])c1ccc(Nc2ccccn2)c([N+](=O)[O-])c1`, -9.54% (inactive); for `CN(C)c1cc(Nc2ccc(O)cc2)c([N+](=O)[O-])c2nonc12`, -10.7% (inactive).
On to `COc1cccc(Nc2cc(N3CCOCC3)c3nonc3c2[N+](=O)[O-])c1`, for which the inhibition was 2.01% (inactive).
The same measure, in the same setting: then `CN(C)c1cc(Nc2cccc(O)c2)c([N+](=O)[O-])c2nonc12`, with 6.85% (inactive).
On the same count and under the same terms, then `Cc1ccc(-c2cc(C(=O)N3CCOCC3)c3cc(C)ccc3n2)cc1`, with -1.58% (inactive); and `O=C1CS/C(=C\S(=O)(=O)c2ccc(Cl)cc2)N1`, with -10.6% (inactive); and `CCC(=O)N1c2ccccc2-c2nnc(SC)nc2OC1c1ccc(N(C)C)cc1` (stereo not given), with -7.25% (inactive).
On the same count and under the same terms, for `Cc1cnn(C(=O)c2cc(-c3ccccn3)nc3ccc(Cl)cc23)c1` the value was 8.88% (inactive).
For `CCOC(=O)NC1(C(F)(F)F)NC(=O)N(C2CCCCC2)C1=O` (stereo not given), the inhibition is -2.12% (inactive).
Take `COc1ccc(CCNC(=O)CSc2nc(=O)n3cc(C)ccc3n2)cc1OC`: the inhibition was 3.6% (inactive).
Still for that read-out and setting: for `CCCCn1c(SCC(=O)NNC(=O)c2ccccc2)n[nH]c1=O` the value was 3.69% (inactive); for `Cc1nnc(SCC(=O)Nc2nc3ccccc3s2)n(N)c1=O`, -2.58% (inactive); for `CCNc1cc(Nc2c(C)n(C)n(-c3ccccc3)c2=O)c([N+](=O)[O-])c2nonc12`, 6.99% (inactive).
The same measure, in the same setting: then `Cc1c(Nc2cc(N3CCCCCC3)c3nonc3c2[N+](=O)[O-])c(=O)n(-c2ccccc2)n1C`, with -6.93% (inactive); and `O=C(O)c1ccc(Nc2ccc3nonc3c2[N+](=O)[O-])cc1`, with -2.31% (inactive).
The same measure, in the same setting: then `O=C(O)c1ccc(Nc2ccc([N+](=O)[O-])c3nonc23)cc1`, with -1.54% (inactive); and `O=[N+]([O-])c1c(Nc2ccccc2O)cc(N2CCOCC2)c2nonc12`, with 6.36% (inactive).
In the case of `O=[N+]([O-])c1c(Nc2ccccc2O)ccc2nonc12`, the inhibition is 6.25% (inactive).
Same read-out and setting: for `O=C(O)c1cccc(Nc2ccc([N+](=O)[O-])c3nonc23)c1` the value was 1.29% (inactive); for `O=C(O)c1cccc(Nc2ccc3nonc3c2[N+](=O)[O-])c1`, 1.54% (inactive).
